We go through 43 compounds from PubChem BioAssay AID588676 (Johns Hopkins Ion Channel Center, 2011).

The whole screen tested about 310,000 compounds, of which about 3,900 (1.3%) were called active.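 Rule for the calls: active = calcium-response B-score plate-corrected more than 3 library SD below zero, starting fluorescence within 5 deviations, no agonist response on first addition; inactive = the rest.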 Shown is part of a subset that was picked to be rich in actives.

For the assay, the target named is Mas-related G-protein coupled receptor member X1 (Homo sapiens) (UniProt Q96LB2). Put plainly: blockade of BAM8-22-evoked MrgX1 calcium response – HEK293 cells, Fluo-4 calcium flux, primary screen (AID 588676).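 For B-score: peak minus trough fluorescence over baseline after final BAM8-22 challenge near maximal dose.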 To be noted: Fluo-4, BAM8-22 antagonism, at 10 µM; stronger effect = lower value. A general note: Calcium flux is commonly read through the fluorescence of an indicator in the cells.
Sequence of Mas-related G-protein coupled receptor member X1 (Homo sapiens) (Q96LB2 whole entry, looked up): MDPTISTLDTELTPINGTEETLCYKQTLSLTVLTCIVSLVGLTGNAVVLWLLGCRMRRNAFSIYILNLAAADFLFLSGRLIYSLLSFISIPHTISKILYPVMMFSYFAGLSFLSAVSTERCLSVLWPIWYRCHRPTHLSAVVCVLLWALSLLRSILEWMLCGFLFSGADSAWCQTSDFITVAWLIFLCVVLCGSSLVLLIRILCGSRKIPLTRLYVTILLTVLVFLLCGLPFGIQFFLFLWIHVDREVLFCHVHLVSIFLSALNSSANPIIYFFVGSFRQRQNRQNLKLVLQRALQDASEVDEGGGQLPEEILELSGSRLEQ
As for `CC(C)CC(O)C1CCN(C(=O)CCc2nnc(-c3ccc4c(c3)OCO4)o2)CC1` (stereo not drawn), the B-score result is “inactive”.

With `Cc1cccc(Nc2nc(-c3ccccc3)cs2)n1`, the B-score entry is “inactive”.

Regarding `COc1ccccc1OCCC(=O)OCC(=O)NCc1ccccc1`, the B-score result was “inactive”.

For the compound `Fc1ccc(-c2ccc(CNCc3ccccn3)o2)cc1Cl`, the B-score result is “inactive”.

Regarding `CCOC(=O)Nc1ccc2c(c1)N(C(=O)CCN1CCN(CCO)CC1)c1ccccc1CC2`, the B-score was -9.01 (active).

In the case of `O=C(CCCN1C(=O)c2ccccc2C1=O)Oc1ccc(Cl)cc1`, the B-score entry is “inactive”.

`O=C(NCC(=O)N(Cc1cccs1)C(C(=O)NC1CCCCC1)c1ccco1)c1cccs1` (stereo not drawn): the B-score result was “inactive”.

On to `CCOC(=O)CC1C(=O)NCCN1c1nc2c(C)cccn2c(=O)c1/C=C1\SC(=S)N(C(C)CC)C1=O` (stereo not drawn), for which the B-score result is “inactive”.

Regarding `CCCCCCCCCCOC(=O)Cn1c(COc2ccc(C)cc2)[n+](C)c2ccccc21`, the B-score is -10.1 (active).

As for `CN(C)C(CNC(=O)Cc1ccc([N+](=O)[O-])cc1)c1ccccc1` (stereo not drawn), the B-score entry is “inactive”.

For the compound `Cc1ccc(S(=O)(=O)CCC(=O)OCC(=O)N(C)C2CCS(=O)(=O)C2)cc1` (stereo not drawn), the B-score result was “inactive”.

For `Cc1ccc2nc(-c3ccc(NC(=O)c4cccnc4)cc3)oc2c1`, the B-score is -5.36 (active).

As for `CCOc1ccc(NC(=O)[C@H](C)NC(=O)C2CC(=O)N(c3ccc(OC)cc3)C2)cc1` (stereo partly drawn), the B-score entry was “inactive”.

Take `Cc1ccccc1OCC(=O)Nc1nnc(S(=O)(=O)N2CCCC2)s1`: the B-score result was “inactive”.

Turning to `CC(=O)N(C1=C(Cl)C(=O)c2ccccc2C1=O)c1ccc(C(=O)O)cc1`, the B-score is -18.7 (active).

As to `CCC(=O)NC(Nc1nc2ccc(C)cc2s1)(C(=O)OC)C(F)(F)F` (stereo not drawn), the B-score entry was “inactive”.

Turning to `CCN(CC)c1ccc(C2C3CCCCC3(O)CCN2CC(=O)Nc2ccccc2)cc1` (stereo not drawn), the B-score is -5.44 (active).

Turning to `C=CCOc1cccc(C2C(C(=O)c3ccc(C)o3)=C(O)C(=O)N2CCCn2ccnc2)c1` (stereo not drawn), the B-score entry is “inactive”.

In the case of `O=C(Nc1ccc(C(=O)O)c(O)c1)c1ccccc1`, the B-score entry was “inactive”.

Take `COc1cccc(CNC(=O)C2CC(=O)N(C3CCCCCCC3)C2)c1` (stereo not drawn): the B-score result was “inactive”.

Take `Cc1cccc(-n2c(Cc3cc(=O)[nH]c(=O)[nH]3)nnc2SCC(=O)Nc2cccc(C(F)(F)F)c2)c1`: the B-score entry is “inactive”.

For the compound `CSc1nc2c(c(=O)[nH]1)C(c1cccc(Cl)c1Cl)CC(=O)N2` (stereo not drawn), the B-score entry is “inactive”.

In the case of `C=CCn1cnc2scc(-c3ccccc3)c2c1=O`, the B-score entry is “inactive”.

With `FC(F)(F)c1nc2ccccc2nc1N/N=C/c1ccc(Cl)cc1`, the B-score entry was “inactive”.

In the case of `CCCCN(C)CCC(=O)Nc1ccc(Cl)cc1`, the B-score entry was “inactive”.

On to `O=C(NC1CCCCC1)C1c2ccccc2C(=O)N1Cc1ccco1` (stereo not drawn), for which the B-score is -7.6 (active).

As for `COc1ccccc1Oc1nc(-c2cccnc2)nc2ccccc12`, the B-score is -5.1 (active).

On to `Cc1ccc(OCCCn2c(=O)oc3ccccc32)cc1`, for which the B-score result was “inactive”.

On to `CCOc1ccc2nc(NC(=O)c3cc([N+](=O)[O-])ccc3N3CCOCC3)sc2c1`, for which the B-score entry is “inactive”.

In the case of `COC(=O)c1cccc(C(=O)N2CCCC(Nc3ccc4c(c3)OCCO4)C2)c1` (stereo not drawn), the B-score entry is “inactive”.

Take `CCCOc1ccc(NC(=O)CC2C(=O)N(C)C(=S)N2Cc2ccc3c(c2)OCO3)cc1` (stereo not drawn): the B-score entry is “inactive”.

As for `O=C(NC(C(=O)NCCN1CCOCC1)C12CC3CC(CC(C3)C1)C2)C1CCCCC1` (stereo not drawn), the B-score result was “inactive”.

For `COC(=O)c1ccc(NC(=O)CSc2nc(N)c(NC(=O)c3ccc(Br)o3)c(=O)[nH]2)cc1`, the B-score result is “inactive”.

As to `COc1ccc2cc(-c3[nH]ncc3CNCCn3nc(C)cc3C)ccc2c1`, the B-score entry is “inactive”.

For `Cc1ccc2nc(-c3ccc(NC(=O)CN(C)S(=O)(=O)c4ccccc4)cc3)sc2c1`, the B-score is -4.7 (active).

In the case of `O=C(NNc1ccccc1Cl)C(O)(c1cccc(C(F)(F)F)c1)c1cccc(C(F)(F)F)c1`, the B-score result was “inactive”.

For `S=C(NCc1ccc(Cl)cc1)NC1CCCCC1`, the B-score entry was “inactive”.

As to `CCOc1ccccc1OCC(=O)Nc1ccccc1C(=O)NC1CC1`, the B-score result was “inactive”.

For `Cc1cc(-c2ccc(S(=O)(=O)N3CCN(c4cccc(C(F)(F)F)c4)CC3)s2)on1`, the B-score result is “inactive”.

With `C=CCn1c(SCC(=O)/C(C#N)=C(\C)N)nc2sc(C)c(C)c2c1=O`, the B-score entry was “inactive”.

Take `O=C(NC(Nc1nc2ccc([N+](=O)[O-])cc2s1)(C(F)(F)F)C(F)(F)F)c1ccccc1`: the B-score is -6.28 (active).

Turning to `O=C(C1CCN(Cc2ccc(Cl)cc2)CC1)N1CCN(Cc2ccc3c(c2)OCO3)CC1`, the B-score result was “inactive”.

For `COc1ccccc1NC(=S)N1CCC(NC(=O)C23CC4CC(CC(C4)C2)C3)CC1`, the B-score entry was “inactive”.
